Data taken from the supplement of paper PMC11732987, “Enantioselective OTUD7B fragment discovery through chemoproteomics screening and high-throughput optimisation” (Communications Chemistry, 2025).

What was measured:
Experiment in all cases: log2 ratio of Biotin-Ahx-Ub-VS probe labelling (fragment/DMSO); higher = less target engagement (more negative = stronger competition), active = hit call of the paper (q ≤ 0.05, log2 ratio ≤ -1)
Settings in all cases: compound concentration: 200 uM; treatment time: 3 h
ALG13 = target: T1, ALG13 (UniProt Q9NP73)
T1 sequence (whole entry): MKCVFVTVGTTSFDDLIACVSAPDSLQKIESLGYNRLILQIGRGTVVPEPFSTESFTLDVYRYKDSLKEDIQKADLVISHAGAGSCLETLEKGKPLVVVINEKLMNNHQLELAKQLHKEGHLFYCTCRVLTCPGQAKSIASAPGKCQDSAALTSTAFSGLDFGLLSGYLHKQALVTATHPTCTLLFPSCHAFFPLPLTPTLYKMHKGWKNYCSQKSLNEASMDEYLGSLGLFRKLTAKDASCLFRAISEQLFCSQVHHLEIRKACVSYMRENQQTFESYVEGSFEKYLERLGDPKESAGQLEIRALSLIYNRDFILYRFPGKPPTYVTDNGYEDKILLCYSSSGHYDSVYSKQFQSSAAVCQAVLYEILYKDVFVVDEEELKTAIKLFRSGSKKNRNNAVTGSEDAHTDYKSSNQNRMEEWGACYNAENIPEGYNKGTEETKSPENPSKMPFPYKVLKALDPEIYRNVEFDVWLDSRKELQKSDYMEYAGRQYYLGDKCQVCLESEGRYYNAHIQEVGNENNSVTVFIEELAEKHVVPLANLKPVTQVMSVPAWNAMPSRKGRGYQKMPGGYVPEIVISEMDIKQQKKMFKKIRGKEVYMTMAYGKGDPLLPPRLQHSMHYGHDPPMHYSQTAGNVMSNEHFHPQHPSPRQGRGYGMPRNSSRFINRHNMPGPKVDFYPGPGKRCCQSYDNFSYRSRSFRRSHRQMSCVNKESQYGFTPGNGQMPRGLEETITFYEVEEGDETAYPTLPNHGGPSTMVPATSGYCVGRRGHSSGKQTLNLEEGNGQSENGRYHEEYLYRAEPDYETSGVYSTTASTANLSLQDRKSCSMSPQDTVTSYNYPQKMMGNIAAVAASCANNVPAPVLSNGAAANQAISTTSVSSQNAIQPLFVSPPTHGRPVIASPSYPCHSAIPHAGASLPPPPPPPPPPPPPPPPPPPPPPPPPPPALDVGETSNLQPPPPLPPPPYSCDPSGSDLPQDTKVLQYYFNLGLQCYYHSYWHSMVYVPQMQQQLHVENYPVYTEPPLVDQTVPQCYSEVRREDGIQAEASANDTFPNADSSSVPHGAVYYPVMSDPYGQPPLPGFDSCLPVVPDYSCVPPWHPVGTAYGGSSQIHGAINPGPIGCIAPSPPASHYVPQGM
Summary of the method: (§1)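 Fragment (200 µM) or vehicle was incubated for 3 h with triplicate HEK293T lysate samples of 495 µg, which were then treated with Biotin-Ahx-Ub-VS at 0.5 µM final for 1 h. Labelled DUBs were enriched on NeutrAvidin, digested with LysC and trypsin, and analysed by diaPASEF LC-MS/MS. Values are average log2 fragment/vehicle ratios from an unpaired t-test on global-median-normalised Spectronaut label-free quantities, using proteins with ≥2 unique peptides.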

ATXN3 = ATXN3 (UniProt P54252)
Summary of the method: as §1

BAP1 = target: T2, BAP1 (UniProt Q92560)
T2 sequence (whole entry): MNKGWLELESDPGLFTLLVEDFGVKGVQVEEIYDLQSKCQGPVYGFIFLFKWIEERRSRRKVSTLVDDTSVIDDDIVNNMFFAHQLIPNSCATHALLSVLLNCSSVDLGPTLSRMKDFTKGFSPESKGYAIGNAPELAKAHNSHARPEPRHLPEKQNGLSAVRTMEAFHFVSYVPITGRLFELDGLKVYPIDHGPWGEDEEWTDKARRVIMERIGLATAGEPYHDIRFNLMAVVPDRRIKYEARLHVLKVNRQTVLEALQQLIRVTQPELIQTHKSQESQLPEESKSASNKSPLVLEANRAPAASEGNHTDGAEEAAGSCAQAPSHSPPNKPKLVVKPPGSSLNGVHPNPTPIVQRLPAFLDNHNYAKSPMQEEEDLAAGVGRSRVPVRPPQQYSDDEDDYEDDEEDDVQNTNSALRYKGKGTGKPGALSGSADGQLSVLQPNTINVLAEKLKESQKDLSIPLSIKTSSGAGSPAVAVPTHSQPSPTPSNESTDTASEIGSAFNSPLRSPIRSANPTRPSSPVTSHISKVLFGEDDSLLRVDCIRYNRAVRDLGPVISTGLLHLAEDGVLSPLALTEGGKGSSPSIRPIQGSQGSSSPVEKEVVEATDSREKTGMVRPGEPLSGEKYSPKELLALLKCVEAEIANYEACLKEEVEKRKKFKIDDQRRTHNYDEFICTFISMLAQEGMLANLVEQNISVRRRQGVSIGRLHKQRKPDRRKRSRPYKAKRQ
Summary of the method: as §1

EIF3F = EIF3F (UniProt O00303)
Summary of the method: as §1

EIF3H = EIF3H (UniProt O15372)
Summary of the method: as §1

FAM105A = target: T3, FAM105A (UniProt Q9NUU6)
T3 sequence (whole entry): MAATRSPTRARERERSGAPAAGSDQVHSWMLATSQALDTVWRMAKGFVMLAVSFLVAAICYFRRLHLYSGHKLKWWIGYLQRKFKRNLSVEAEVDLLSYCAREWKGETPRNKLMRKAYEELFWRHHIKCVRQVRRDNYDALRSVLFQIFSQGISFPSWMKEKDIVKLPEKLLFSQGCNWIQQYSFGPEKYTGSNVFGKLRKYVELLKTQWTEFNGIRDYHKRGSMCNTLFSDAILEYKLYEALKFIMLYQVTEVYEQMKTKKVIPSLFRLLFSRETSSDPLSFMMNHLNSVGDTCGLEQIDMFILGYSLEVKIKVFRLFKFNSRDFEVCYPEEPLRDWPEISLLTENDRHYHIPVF
Summary of the method: as §1

OTUB1 = OTUB1 (UniProt Q96FW1)
Summary of the method: as §1

OTUD4 = target: T4, OTUD4 (UniProt Q01804)
T4 sequence (whole entry): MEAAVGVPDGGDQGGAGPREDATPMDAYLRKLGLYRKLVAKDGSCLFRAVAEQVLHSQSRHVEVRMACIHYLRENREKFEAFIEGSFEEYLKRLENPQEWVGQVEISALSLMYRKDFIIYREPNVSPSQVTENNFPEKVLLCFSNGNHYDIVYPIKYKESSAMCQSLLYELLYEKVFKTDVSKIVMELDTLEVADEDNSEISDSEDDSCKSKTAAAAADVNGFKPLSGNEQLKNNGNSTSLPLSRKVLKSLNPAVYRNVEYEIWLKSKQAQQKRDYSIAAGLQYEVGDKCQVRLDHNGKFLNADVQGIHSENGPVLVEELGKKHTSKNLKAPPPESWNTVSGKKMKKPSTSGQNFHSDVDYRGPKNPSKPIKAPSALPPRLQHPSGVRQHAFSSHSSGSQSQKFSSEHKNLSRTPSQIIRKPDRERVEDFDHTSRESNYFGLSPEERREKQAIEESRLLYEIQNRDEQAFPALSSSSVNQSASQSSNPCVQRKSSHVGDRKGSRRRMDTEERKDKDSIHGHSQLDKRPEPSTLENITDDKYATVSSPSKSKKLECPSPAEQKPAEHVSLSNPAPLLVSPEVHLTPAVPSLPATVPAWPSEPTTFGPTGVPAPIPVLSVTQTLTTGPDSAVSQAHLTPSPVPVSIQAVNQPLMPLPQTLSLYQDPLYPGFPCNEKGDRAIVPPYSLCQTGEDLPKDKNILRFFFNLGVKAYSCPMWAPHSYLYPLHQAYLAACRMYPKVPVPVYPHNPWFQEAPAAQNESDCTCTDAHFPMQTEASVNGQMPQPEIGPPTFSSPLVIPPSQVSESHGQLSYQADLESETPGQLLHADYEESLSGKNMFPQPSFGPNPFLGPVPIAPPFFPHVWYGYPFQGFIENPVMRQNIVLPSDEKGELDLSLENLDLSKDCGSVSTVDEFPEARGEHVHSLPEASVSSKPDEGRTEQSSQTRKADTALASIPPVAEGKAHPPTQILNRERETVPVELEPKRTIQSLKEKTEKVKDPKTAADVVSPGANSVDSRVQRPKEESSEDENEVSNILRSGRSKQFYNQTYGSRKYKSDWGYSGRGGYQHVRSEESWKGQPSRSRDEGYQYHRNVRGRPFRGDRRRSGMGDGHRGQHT
Summary of the method: as §1

OTUD5 = target: T5, OTUD5 (UniProt Q96G74)
T5 sequence (whole entry): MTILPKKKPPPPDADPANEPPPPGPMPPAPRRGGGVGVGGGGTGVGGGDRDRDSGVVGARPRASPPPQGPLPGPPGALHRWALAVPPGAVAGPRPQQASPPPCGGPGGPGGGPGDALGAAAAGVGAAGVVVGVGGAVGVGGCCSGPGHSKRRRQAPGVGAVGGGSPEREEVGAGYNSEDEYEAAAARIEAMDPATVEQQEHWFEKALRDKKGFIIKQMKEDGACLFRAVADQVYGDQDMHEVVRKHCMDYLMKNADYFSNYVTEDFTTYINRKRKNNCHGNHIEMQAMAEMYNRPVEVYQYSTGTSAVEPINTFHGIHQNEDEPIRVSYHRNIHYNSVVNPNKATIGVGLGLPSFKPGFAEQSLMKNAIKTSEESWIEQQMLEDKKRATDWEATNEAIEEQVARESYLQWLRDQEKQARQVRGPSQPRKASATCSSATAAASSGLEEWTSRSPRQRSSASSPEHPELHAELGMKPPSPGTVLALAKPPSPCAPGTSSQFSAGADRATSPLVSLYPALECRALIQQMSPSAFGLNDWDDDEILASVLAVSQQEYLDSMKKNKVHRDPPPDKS
Summary of the method: as §1

Measured: log2 ratio of Biotin-Ahx-Ub-VS probe labelling

Sequence of ATXN3 (P54252 whole entry): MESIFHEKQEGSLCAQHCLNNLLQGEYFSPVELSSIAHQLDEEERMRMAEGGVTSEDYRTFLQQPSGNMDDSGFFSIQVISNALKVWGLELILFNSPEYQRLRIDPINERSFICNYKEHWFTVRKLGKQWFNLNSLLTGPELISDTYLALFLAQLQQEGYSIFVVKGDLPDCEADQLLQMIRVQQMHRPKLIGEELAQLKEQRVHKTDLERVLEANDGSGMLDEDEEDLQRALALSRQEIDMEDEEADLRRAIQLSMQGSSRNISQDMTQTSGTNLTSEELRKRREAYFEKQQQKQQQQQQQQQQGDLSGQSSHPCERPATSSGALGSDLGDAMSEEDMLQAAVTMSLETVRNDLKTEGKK
Sequence of OTUB1 (Q96FW1 whole entry): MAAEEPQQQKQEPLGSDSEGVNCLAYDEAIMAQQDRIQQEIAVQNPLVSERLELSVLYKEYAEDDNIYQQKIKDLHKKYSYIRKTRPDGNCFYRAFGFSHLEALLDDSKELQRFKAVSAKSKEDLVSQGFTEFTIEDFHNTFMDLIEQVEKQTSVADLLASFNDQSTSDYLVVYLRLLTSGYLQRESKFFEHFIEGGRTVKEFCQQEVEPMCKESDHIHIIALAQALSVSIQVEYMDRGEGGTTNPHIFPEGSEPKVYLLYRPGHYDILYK
Sequence of EIF3F (O00303 whole entry): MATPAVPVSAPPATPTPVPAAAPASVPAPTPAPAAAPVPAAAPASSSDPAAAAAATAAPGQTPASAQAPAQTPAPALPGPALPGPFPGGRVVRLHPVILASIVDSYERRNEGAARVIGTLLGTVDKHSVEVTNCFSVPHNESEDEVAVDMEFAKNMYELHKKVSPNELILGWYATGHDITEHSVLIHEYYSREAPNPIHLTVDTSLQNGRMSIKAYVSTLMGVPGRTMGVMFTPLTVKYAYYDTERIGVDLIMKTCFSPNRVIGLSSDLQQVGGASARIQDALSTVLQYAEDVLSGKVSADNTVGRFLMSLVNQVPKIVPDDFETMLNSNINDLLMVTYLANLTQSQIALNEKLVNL
Sequence of EIF3H (O15372 whole entry): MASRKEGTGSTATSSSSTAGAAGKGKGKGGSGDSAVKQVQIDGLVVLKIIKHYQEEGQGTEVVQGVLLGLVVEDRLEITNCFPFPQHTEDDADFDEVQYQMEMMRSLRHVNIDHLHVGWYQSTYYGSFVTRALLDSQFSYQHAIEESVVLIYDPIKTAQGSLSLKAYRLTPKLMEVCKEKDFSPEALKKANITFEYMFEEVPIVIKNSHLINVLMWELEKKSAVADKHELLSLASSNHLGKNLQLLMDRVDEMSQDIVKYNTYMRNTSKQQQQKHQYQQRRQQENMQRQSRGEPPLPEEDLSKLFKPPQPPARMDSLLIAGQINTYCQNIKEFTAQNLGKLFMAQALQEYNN

O=C(CCl)N1CCC(C(O)c2ccc(F)cc2)CC1 (centres undefined)
inactive: ALG13 0.00454 | ATXN3 -0.475 | BAP1 -0.334 | EIF3F -0.0081 | EIF3H 0.17 | FAM105A -0.0782 | OTUB1 -0.215 | OTUD4 -0.0305 | OTUD5 -0.189
